This note sets out measurements from article PMC4336329 (PLoS ONE, 2015).

The whole screen tested about 310,000 compounds, of which about 14,000 (4.5%) showed an effect of 50% or more. The effect is printed as a negative number. This excerpt belongs to a sample that is enriched for strong results.
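Further: peak tail current of the secondary pulse compared with the same well before compound.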

human ether-à-go-go-related gene (hERG) potassium channel, sequence (Q12809 whole entry, looked up): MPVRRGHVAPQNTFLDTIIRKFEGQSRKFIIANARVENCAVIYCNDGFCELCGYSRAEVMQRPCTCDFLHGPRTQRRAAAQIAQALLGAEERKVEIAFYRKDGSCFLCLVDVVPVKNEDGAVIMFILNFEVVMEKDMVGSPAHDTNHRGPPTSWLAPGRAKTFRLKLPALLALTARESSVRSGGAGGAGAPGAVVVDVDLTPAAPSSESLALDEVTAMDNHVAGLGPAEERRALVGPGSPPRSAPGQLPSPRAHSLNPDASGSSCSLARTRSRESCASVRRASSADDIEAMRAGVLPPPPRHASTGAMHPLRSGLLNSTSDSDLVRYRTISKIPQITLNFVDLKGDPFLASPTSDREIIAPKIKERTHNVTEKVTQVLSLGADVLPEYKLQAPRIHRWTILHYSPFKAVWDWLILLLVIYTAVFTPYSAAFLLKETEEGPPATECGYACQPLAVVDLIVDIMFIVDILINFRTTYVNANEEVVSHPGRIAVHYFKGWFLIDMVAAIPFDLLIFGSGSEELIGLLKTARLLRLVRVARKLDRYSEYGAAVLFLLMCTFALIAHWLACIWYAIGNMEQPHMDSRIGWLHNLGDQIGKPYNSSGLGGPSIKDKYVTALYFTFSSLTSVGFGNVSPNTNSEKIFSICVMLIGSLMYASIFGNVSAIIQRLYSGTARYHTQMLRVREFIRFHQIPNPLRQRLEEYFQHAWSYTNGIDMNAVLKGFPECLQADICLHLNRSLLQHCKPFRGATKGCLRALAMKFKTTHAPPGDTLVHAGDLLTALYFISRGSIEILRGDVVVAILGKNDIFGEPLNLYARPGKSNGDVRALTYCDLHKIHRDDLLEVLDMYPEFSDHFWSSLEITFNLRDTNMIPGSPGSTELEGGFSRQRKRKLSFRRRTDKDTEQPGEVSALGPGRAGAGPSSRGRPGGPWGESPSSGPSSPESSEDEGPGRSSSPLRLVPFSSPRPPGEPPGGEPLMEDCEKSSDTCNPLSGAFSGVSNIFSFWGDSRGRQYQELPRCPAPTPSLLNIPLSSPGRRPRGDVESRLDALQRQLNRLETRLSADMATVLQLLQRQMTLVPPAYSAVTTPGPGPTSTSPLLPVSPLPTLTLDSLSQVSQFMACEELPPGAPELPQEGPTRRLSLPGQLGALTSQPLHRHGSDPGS

The experiment addresses human ether-à-go-go-related gene (hERG) potassium channel (human, UniProt Q12809). Put plainly: primary screen, population patch clamp on CHO cells stably expressing hERG; higher = less effect of the substance.
In the case of `Cc1ccc(S(=O)(=O)N2CCN(C(=O)COC(=O)CCc3ccccc3)CC2)c(C)c1`, the “hERG current change (%, negative = inhibition) at 10uM” value was -8.38%. The result for `COCCn1c(C(C)C)nc2oc3ccccc3c(=O)c2c1=O` reads 3.05%.

For the molecule `COc1ccc(COCC(O)CN2CCc3ccccc3C2)cc1OC.Cl` (centres unmarked), the “hERG current change (%, negative = inhibition) at 10uM” value was determined as 1.52%.

Take `CC(C)C[C@@H](CO)N1CCN(CCCc2ccccc2)CCC1=O`: the “hERG current change (%, negative = inhibition) at 10uM” value worked out at -31.1%. The result for `CCN(CC)CCn1c2ccccc2c2cnc(N=CN(C)C)c(C#N)c21` reads -31.8%; that for `CCc1nn(C(C)C(=O)N2CCN(c3ccccc3)CC2)c(=O)c2cc3occc3n12` (centres unmarked), -25.3%; that for `CCOC(=O)N/N=C/C=C/c1ccccc1`, 1.98%. The result for `CC(=O)Nc1ccc(S(=O)(=O)Nc2nc3ccccc3nc2Nc2cccc(S(N)(=O)=O)c2)cc1` reads 10.3%; that for `CCC(Cc1ccccc1)NC(=O)CN(C)S(=O)(=O)c1ccc2c(c1)c(=O)n(C)c(=O)n2C` (centres unmarked), -23.5%. The value for `O=C(CCCc1ccccc1)NCc1ccc(Cl)cc1` was -15.3%; that for `Cc1cccc(NC(=O)N2CCC(C(=O)c3ccc(F)cc3)CC2)c1` was -40.6%. `CCN1CCN(Cc2cc(C(C)(C)C)c(O)c(C(C)(C)C)c2)CC1`: the “hERG current change (%, negative = inhibition) at 10uM” value is -26.5%.

With `COc1ccc(N2CCN(C(=O)c3cc(-c4cc(OC)ccc4OC)nc4ccccc34)CC2)cc1`, the “hERG current change (%, negative = inhibition) at 10uM” value was -1.23%. The value for `Cn1ccnc1SCCNC(=O)CCc1nnc(CCc2ccccc2)o1` was -10.2%; that for `c1ccc(-n2cnc3cc(NCc4ccco4)ccc32)cc1` was -49.8%. The value for `N#Cc1ccc(-c2ccc(OCC(O)CN3CCCCC3)cc2)cc1` (centres unmarked) was -80.7%; that for `N#Cc1ccc(Cn2ccnc2C(=O)Nc2ccccc2)cc1` was -87%; that for `COc1ccc(CCNC2CCCCCC2)cc1` was -4.62%.

With `CCCC(=O)Nc1ccc(N2CCN(CC)CC2)c(Cl)c1.Cl`, the “hERG current change (%, negative = inhibition) at 10uM” value was -47.8%. The value for `O=C(NCc1ccco1)C1CCN(S(=O)(=O)c2ccc(-n3cnnn3)cc2)CC1` was -70.5%; that for `COc1ccc(C(=O)NC2CC(C)(C)Cc3c2cnn3-c2ccccc2)c(OC)c1` (centres unmarked) was -2.5%; that for `Cc1cc(S(=O)(=O)N2CCN=C2c2ccccc2)ccc1F` was 7.23%. The value for `COc1cc(C(=O)NC(c2ccccc2)c2ccccc2)cc(OC)c1C` was 15.2%. The value for `O=C(NCCN1CCOCC1)/C(=C/c1ccco1)NC(=O)c1ccccc1` was -5.48%; that for `Cc1cc(NC(=O)CSc2nc3ccccc3n2CC(C)C)no1` was 19.2%. For `FC(F)(F)c1cccc(NCc2n[nH]c(=S)n2C2CCCCC2)c1`, the “hERG current change (%, negative = inhibition) at 10uM” value is given as 41.2%. The result for `Cc1occc1-c1nnc(SCC(=O)NCCc2ccccc2)n1C(C)c1ccccc1` (centres unmarked) reads -31.8%; that for `CCC(C)NC(=O)C1c2ccccc2C(=O)N1Cc1cc(OC)ccc1OC` (centres unmarked), 9.25%. The value for `O=C(O)c1ccc(N2CCN(Cc3ccc4c(c3)OCO4)CC2)c([N+](=O)[O-])c1` was 17.3%; that for `CCC1Sc2ccc(S(=O)(=O)CCC(=O)NC3CCCCCC3)cc2NC1=O` (centres unmarked) was 16.1%.

Regarding `COc1ccccc1N1CCN(CCC(=O)Nc2ccc3c(c2)OCO3)CC1`, the “hERG current change (%, negative = inhibition) at 10uM” value is -26.7%. With `COc1ccc(C)cc1S(=O)(=O)N(C)CC(=O)N1CCN(C)CC1`, the “hERG current change (%, negative = inhibition) at 10uM” value came to 2.65%. The value for `CCCCn1c(SCC(=O)Nc2nnc(C)s2)nc2c1c(=O)n(C)c(=O)n2C` was -12.4%; that for `CC(=O)N1N=C(c2cccc([N+](=O)[O-])c2)OC1c1ccccc1Cl` (centres unmarked) was -25.8%. Regarding `CC(C)CCN1CCN(C/C=C/c2ccco2)CC1CCO` (centres unmarked), the “hERG current change (%, negative = inhibition) at 10uM” value is on record as -57.1%. The value for `CC1CCN(CCCCOc2ccc(Cl)cc2)CC1.O=C(O)C(=O)O` was -71.7%; that for `Cc1ccc(OC(=O)CCc2c(C)nc3ncnn3c2C)cc1` was -8.47%; that for `C=CCn1c(=NC(=O)C2CCCCC2)sc2cc(NC(C)=O)ccc21` was -2.15%. The result for `CCOc1ccc(C(=O)C2CCN(CC(=O)Nc3ccccc3N3CCOCC3)CC2)cc1` reads -53.6%. The value for `CCc1nn(CC(=O)NCCCN2CCc3ccccc3C2)c(=O)c2cc3sccc3n12` was -70.2%; that for `Nc1ccccc1NC1=CC(=O)CC(c2ccco2)C1` (centres unmarked) was 10.4%. In the case of `CCOC(=O)C1(CCCc2ccccc2)CCN(C(=O)CN2C(=O)CSC2=O)CC1`, the “hERG current change (%, negative = inhibition) at 10uM” value is recorded as -4.63%. The value for `CC(=O)c1ccc2c(c1)OCCOCCOCCOCCOCCO2` was -62.4%. The value for `O=C(Nc1ccc([N+](=O)[O-])cc1)Nc1nc(-c2ccc(Cl)s2)cs1` was 25.7%. The result for `c1ccc(-c2oc3ncnc(NCCCn4ccnc4)c3c2-c2ccccc2)cc1` reads -69.9%; that for `Cn1cc(CN2CCC(Oc3ccc(C(=O)N4CCCC4)cc3)CC2)cn1`, 9.86%. Regarding `Fc1ccc(NC(=S)N/N=C/c2ccc(F)c(F)c2)c(F)c1`, the “hERG current change (%, negative = inhibition) at 10uM” value is listed as 13%. The result for `COc1ccc(/C=N/n2cnc3c([nH]c4ccc(F)cc43)c2=O)cc1CSc1ccccn1` reads 20.6%. The result for `CCOC(=O)CNC(=O)CSc1nnc(Cn2cnc3ccccc32)n1C` reads -0.389%; that for `COc1cc(CN2CCC(C(=O)N3CCN(c4ccccc4F)CC3)CC2)cc(OC)c1OC.O=C(O)C(=O)O`, -22.6%; that for `CCn1cc2nc(SCC(=O)Nc3ccc(F)cc3F)n(Cc3ccccc3)c(=O)c2n1`, -40%.

With `Cc1ccccc1-c1nnc(SCC(=O)NCc2ccc3c(c2)OCO3)n1C`, the “hERG current change (%, negative = inhibition) at 10uM” value was -8.1%. The result for `O=C(C1=C[C@H](c2ccc(Br)cc2)C[C@H](OCc2ccc(CO)cc2)O1)N1CCN(Cc2ccc3c(c2)OCO3)CC1` reads -19.8%; that for `OCCN1CCN(c2nc(-c3ccccc3)nc3c2oc2ccccc23)CC1`, -6.34%; that for `Cc1nc(N2CCC(C(N)=O)CC2)c2c(-c3cccs3)csc2n1`, -0.812%. The value for `CCCCNC(=O)c1onc(CSc2ccc(Cl)cc2)c1C(=O)NCCCC` was -20.5%. For the molecule `CN1CCN(CCCc2c3c(cc4c2CCC4)CCC3)CC1.Cl`, the “hERG current change (%, negative = inhibition) at 10uM” value worked out at -19.8%. The value for `CCOC(=O)CCCNc1ccc([N+](=O)[O-])cc1[N+](=O)[O-]` was -13.3%; that for `COc1ccc(/C=N/Nc2nc(-c3ccc(Cl)cc3)cc(C(F)(F)F)n2)c(OC)c1` was 2.62%. The result for `COc1ccc(Cn2c(CCC(=O)Nc3ccccc3)nc3cccnc32)cc1` reads -9.7%; that for `Cn1c(SCC(=O)O)nnc1-c1ccc(NC(=O)c2ccc(Cl)c(Cl)c2)cc1`, 7%; that for `COc1ccc(CN(CCN(C)C)Cc2ccccc2)c(OC)c1.O=C(O)C(=O)O`, -46.1%.

As to `COc1ccc(C(=O)C2CCCN(Cc3ccc(C#CCCO)cc3)C2)c(OC)c1` (centres unmarked), the “hERG current change (%, negative = inhibition) at 10uM” value is reported as -51.2%. The value for `CCC(=O)c1ccc2c(c1)N(CCCN(C)C)c1ccccc1S2.Cl` was -63.5%; that for `CC(C)CCCN1C(Nc2ccccc2)=NC[C@@H]1Cc1ccccc1` was -62.3%. The result for `O=C(NN1C(=O)C2C3C=CC(C4CC34)C2C1=O)c1ccccc1Cl` (centres unmarked) reads 0.861%.

Take `CC1(C)C(=O)C=C[C@]2(C)[C@H]3CC[C@@]4(C)[C@H](c5ccoc5)OC(=O)[C@H]5O[C@]54[C@]3(C)[C@H](O)C[C@@H]12`: the “hERG current change (%, negative = inhibition) at 10uM” value was 8.63%. The result for `CCc1c(C)nc2ncnn2c1Nc1ccc(C#N)c(Cl)c1` reads -50.6%; that for `CCOC(=O)c1ccc(NC(=S)N(Cc2cccnc2)Cc2ccco2)cc1`, -53.2%; that for `Cc1ccc(N(C(=O)Cc2cccs2)C(C(=O)NCC2CCCO2)c2ccncc2)cc1` (centres unmarked), 11.5%. The result for `Cc1cc(C)cc(OCC(=O)N2N=C(C(F)(F)F)CC2(O)C(C)(C)C)c1` (centres unmarked) reads 3.64%.

Regarding `CCOC(=O)N1CCC(NC(=O)c2cccc3c2C(=O)N(Cc2cccnc2)C3)CC1`, the “hERG current change (%, negative = inhibition) at 10uM” value is recorded as -13.9%. Regarding `CCCCN(CC)CCCNC(=O)c1cn(C)c2ccc(S(=O)(=O)N(C)C3CCCCC3)cc2c1=O`, the “hERG current change (%, negative = inhibition) at 10uM” value is -73.2%. The value for `CC(C)[C@H](NC(=O)c1ccccc1F)C(=O)Nc1ccc2c(c1)OCO2` was 5.82%. The result for `CCNC(=O)NC(=O)CSc1nc2ccccc2n1CC(C)C` reads -4.02%. As for `Cc1ccccc1NC(=O)NCCCN1CCCC1`, the “hERG current change (%, negative = inhibition) at 10uM” value is 26.6%. With `Cc1ccccc1NC(=S)NCC1CCN(C(C)c2ccccc2)C1` (centres unmarked), the “hERG current change (%, negative = inhibition) at 10uM” value is reported as 6.64%.

Regarding `CCc1cc(=O)oc2cc(C)cc(OCC(=O)NCC3CCC(C(=O)O)CC3)c12` (centres unmarked), the “hERG current change (%, negative = inhibition) at 10uM” value was found to be 4.34%. In the case of `O=C(O)c1cc(C(F)(F)F)nc2ccccc12`, the “hERG current change (%, negative = inhibition) at 10uM” value is 3.92%. The value for `CCC1CCCCN1C(=O)NC(=O)c1ccccc1` (centres unmarked) was 30.3%. The value for `COc1cccc(-n2c(SCC(N)=O)nnc2-c2ccco2)c1` was 13.7%; that for `O=C(Nc1cccc(-n2cnnn2)c1)c1ccco1` was -0.205%. With `Cc1cccc(CSc2nc3c(cc2C#N)CCC3)c1`, the “hERG current change (%, negative = inhibition) at 10uM” value is listed as 13.7%. The result for `O=C(N/N=C/c1coc2ccc(Cl)cc2c1=O)c1ccncc1` reads 6.28%; that for `C=CCn1cc(C(=O)NCCCN(CC)CC)c(=O)c2cc(S(=O)(=O)N3CCC(C)CC3)ccc21`, -53.7%; that for `CS(=O)(=O)Nc1ccc2c(c1)ncn2CCc1ccccc1`, -26.4%. The value for `CCN(CC)CCCn1c2c(c(SCC(=O)Nc3ccc4c(c3)OCO4)nc1=O)CCC2` was -44.6%; that for `COc1ccccc1N1CCN(S(=O)(=O)c2cn(C)nc2C)CC1` was -2.6%. The result for `COc1cccc(CCC(=O)N(C)C2CCCN(Cc3ccccc3F)C2)c1` (centres unmarked) reads -0.453%.
